Laboratory results as given in PubChem BioAssay (NCI).
Values joined by “and” are separate entries in the source; they are usually repeats but may differ in a detail not shown here. Equal entries are not always repeated. Compounds without any hit were thinned out: in the full panel of roughly 79,000, 15% have a hit. Some structures have more than one record in an assay (separate samples or runs), and their calls can disagree. Active and inactive are the calls of the source. No stated cut-off is given here; in the data, active means growth inhibition above about 70%; inactive means the rest.

Experiments:
[1] = NCI Yeast Anticancer Drug Screen. Data for the rad50 strain (AID 155);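 further: 0% = growth of vehicle-only cultures of the same strain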; conditions: S. cerevisiae rad50 strain growth inhibition, stronger effect = higher value
How it was run: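 A DNA repair-deficient yeast mutant serves as the test organism; compound-induced growth inhibition is calculated against vehicle-treated cells.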

[2] = NCI Yeast Anticancer Drug Screen. Data for the mec2-1 strain (AID 157); conditions: S. cerevisiae mec2-1 strain, stronger effect = higher value
How it was run: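 Vehicle-treated cultures served as reference for growth inhibition of compound-exposed mec2-1 yeast.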

[3] = NCI Yeast Anticancer Drug Screen. Data for the sgs1 mgt1 strain (AID 161);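 further: 0% = growth of cultures given vehicle only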; conditions: S. cerevisiae sgs1 mgt1 strain, stronger effect = higher value
How it was run: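 Inhibition of yeast growth, normalised to vehicle-treated controls, is reported for a strain bearing genetic alterations in DNA damage repair.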

[4] = NCI Yeast Anticancer Drug Screen. Data for the cln2 rad14 strain (AID 165);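 further: 0% = growth equal to vehicle treated cultures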; conditions: S. cerevisiae cln2 rad14 strain, stronger effect = higher value
How it was run: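 Each compound was tested on cln2 rad14 yeast. Inhibition of growth was calculated against vehicle-exposed controls.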

[5] = NCI Yeast Anticancer Drug Screen. Data for the bub3 strain (AID 167); conditions: S. cerevisiae bub3 mutant strain, stronger effect = higher value
How it was run: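 Inhibition values come from growth of compound-treated mutant yeast normalised to vehicle-treated controls.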

[6] = NCI Yeast Anticancer Drug Screen. Data for the mlh1 rad18 strain (AID 175); conditions: S. cerevisiae mlh1 rad18 strain growth inhibition, stronger effect = higher value
How it was run: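 Vehicle-treated cultures served as the reference for growth inhibition in a yeast strain carrying DNA damage repair alterations exposed to each compound.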

[7] = at 5.0 µM (retest, dose inferred, filed as 0.5)
[8] = at 50.0 µM (retest, dose inferred, filed as 5.0)

Measured: growth inhibition

CC1=CC2OC3CC4OC(=O)/C=C/C=C/C(C(C)O)OCC(O)C(C)CC(=O)OCC2(CC1O)C4(C)C31CO1 (centres undefined)
active: [1]; [8] 96% | [1]; at 50.0 µM 90.4% | [2]; [8] 99% | [2]; at 50.0 µM 91.9% | [3]; [8] 94% | [3]; at 50.0 µM 92.2% | [4]; [8] 94% | [4]; at 50.0 µM 90.3% | [5]; [8] 95% | [5]; at 50.0 µM 91% | [6]; [8] 98% | [6]; at 50.0 µM 89.2%
inactive: [1]; [7] 39% | [2]; [7] 40% | [3]; [7] 48% | [4]; [7] 34% | [5]; [7] 25% | [6]; [7] 42%

CCCCCCCCCCCCCCCC[N+](C)(C)CCBr
active: [1]; [7] 99% | [1]; [8] 98% | [1]; at 50.0 µM 89.2% and 98.8% | [2]; [7] 99% | [2]; [8] 99% | [2]; at 50.0 µM 92.5% and 99.2% | [3]; [7] 99% | [3]; [8] 99% | [3]; at 50.0 µM 87.2% and 99.3% | [4]; [7] 99% | [4]; [8] 99% | [4]; at 50.0 µM 89.2% and 99.2% | [5]; [7] 99% | [5]; [8] 99% | [5]; at 50.0 µM 82.3% and 99.1% | [6]; [7] 98% | [6]; [8] 98% | [6]; at 50.0 µM 92.3% and 99.2%

CC[CH2][Sn]([CH2]CC)([CH2]CC)[CH2]CCBr
active: [1]; [7] 98% | [1]; [8] 99% | [1]; at 50.0 µM 99.5% | [2]; [7] 99% | [2]; [8] 100% | [2]; at 50.0 µM 99.7% | [3]; [7] 99% | [3]; [8] 100% | [3]; at 50.0 µM 99.6% | [4]; [7] 99% | [4]; [8] 98% | [4]; at 50.0 µM 99.3% | [5]; [7] 99% | [5]; [8] 99% | [5]; at 50.0 µM 99.7% | [6]; [7] 99% | [6]; [8] 99% | [6]; at 50.0 µM 99.5%

CC12CCC3C(CCC4CC(N5CCCCC5)=CCC43C)C1CCC2O (centres undefined)
active: [1]; [8] 98% | [2]; [8] 97% | [2]; at 50.0 µM 89.4% | [3]; [8] 99% | [4]; [8] 98% | [4]; at 50.0 µM 73% | [5]; [8] 98% | [5]; at 50.0 µM 84.5% | [6]; [8] 98% | [6]; at 50.0 µM 98.5%
inactive: [1]; [7] -3% | [1]; at 50.0 µM 48.5% | [2]; [7] -12% | [3]; [7] 5% | [3]; at 50.0 µM 47.1% | [4]; [7] 5% | [5]; [7] -8% | [6]; [7] -3%

CC1=C[n+]2cc(C)ccc2Sc2c1ccc1ccccc21
active: [2]; at 50.0 µM 74.7% | [3]; at 50.0 µM 80.5% | [6]; at 50.0 µM 79.5%
inactive: [1]; [7] -2% | [1]; [8] 24% | [1]; at 50.0 µM 64.3% | [2]; [7] 11% | [2]; [8] 50% | [3]; [7] -20% | [3]; [8] 10% | [4]; [7] -2% | [4]; [8] 4% | [4]; at 50.0 µM 28.8% | [5]; [7] 0% | [5]; [8] 29% | [5]; at 50.0 µM 66.9% | [6]; [7] -1% | [6]; [8] 30%

CNC(=O)Oc1ccccc1/C=N\Sc1ccc(Cl)cc1
active: [1]; at 50.0 µM 97.2% | [2]; at 50.0 µM 99% | [3]; at 50.0 µM 98.9% | [4]; at 50.0 µM 82.8% | [5]; at 50.0 µM 98.6% | [6]; at 50.0 µM 99.2%
inactive: [1]; [7] -2% | [1]; [8] 21% | [2]; [7] 1% | [2]; [8] 21% | [3]; [7] 3% | [3]; [8] 43% | [4]; [7] -4% | [4]; [8] 10% | [5]; [7] -4% | [5]; [8] 6% | [6]; [7] -2% | [6]; [8] 35%

N#CC(C#N)=Cc1cccc([N+](=O)[O-])c1
-27.9% (inactive) and 97.8% (active): [6]; at 50.0 µM
-11.1% (inactive) and 90.8% (active): [2]; at 50.0 µM
active: [1]; [8] 89% | [2]; [8] 92% | [3]; [8] 84% | [5]; [8] 76% | [6]; [8] 92%
-4.8% (inactive) and 93.7% (active): [4]; at 50.0 µM
inactive: [1]; [7] 42% | [2]; [7] 29% | [3]; [7] 13% | [4]; [7] 1% | [4]; [8] 28% | [5]; [7] 9% | [6]; [7] 33%
-24.4% (inactive) and 99.2% (active): [3]; at 50.0 µM
-15.1% (inactive) and 98.2% (active): [1]; at 50.0 µM
-8.45% (inactive) and 99.5% (active): [5]; at 50.0 µM

CNC(=O)N1CN(c2ccccc2)C2(CCN(CCCC(=O)c3ccc(F)cc3)CC2)C1=O
inactive: [1]; [7] -7% | [1]; [8] 31% | [1]; at 50.0 µM 51.5% | [2]; [7] -14% | [2]; [8] 23% | [2]; at 50.0 µM 37.9% | [3]; [7] -3% | [3]; [8] 40% | [3]; at 50.0 µM 68.3% | [4]; [7] 5% | [4]; [8] 67% | [5]; [7] 5% | [5]; [8] 59% | [6]; [7] -20% | [6]; [8] 39% | [6]; at 50.0 µM 68.3%
active: [4]; at 50.0 µM 70.3% | [5]; at 50.0 µM 76%
